The nature of assay [1]: TOX21_p53_BLA_p4_viability: Viability Assessment in the Tox21 HCT-116 p53 Agonism Beta-lactamase Assay, Phase 4 (AID 2283597).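 Note: hits lower the luminescence signal meaning cytotoxicity.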 The essentials: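 Luminescent ATP readout (CellTiter-Glo, 30 min, room temperature) in the same wells as the p53 bla ratio. HCT116 cells were treated for 16 h at 37C with DMSO-dissolved compounds.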
For assay [2], the target named is Cellular tumor antigen p53 (Homo sapiens) (UniProt P04637). The assay is described as follows: TOX21_p53_BLA_p5_ratio: Tox21 HCT-116 p53 Agonism Beta-lactamase Assay, Ratio, Phase 5 (AID 2283599). The method in brief: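 HCT-116 p53-bla cells (4000/well) plated 5 h, dosed with compound (217-fold DMSO dilution) for 16 h at 37 C; CCF4-AM substrate 2 h at room temperature. Activity is the 460/530 nm emission ratio (405 nm excitation), fitted in gain-of-signal direction versus DMSO.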
Sequence of Cellular tumor antigen p53 (Homo sapiens) (P04637 whole entry, looked up): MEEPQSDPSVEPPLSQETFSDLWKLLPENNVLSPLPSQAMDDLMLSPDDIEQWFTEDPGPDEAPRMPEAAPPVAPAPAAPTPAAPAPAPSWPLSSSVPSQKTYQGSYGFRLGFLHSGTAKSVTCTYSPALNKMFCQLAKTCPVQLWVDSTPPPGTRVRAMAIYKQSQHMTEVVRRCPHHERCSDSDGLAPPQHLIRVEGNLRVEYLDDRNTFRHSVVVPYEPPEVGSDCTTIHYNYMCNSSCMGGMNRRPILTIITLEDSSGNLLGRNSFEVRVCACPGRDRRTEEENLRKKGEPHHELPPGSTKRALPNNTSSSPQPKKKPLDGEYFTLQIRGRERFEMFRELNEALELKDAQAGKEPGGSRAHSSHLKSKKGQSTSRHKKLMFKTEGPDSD

A short description of assay [3]: TOX21_p53_BLA_p5_viability: Viability Assessment in the Tox21 HCT-116 p53 Agonism Beta-lactamase Assay, Phase 5 (AID 2283600). The method in brief:
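Seeded cells (4000/well) settle 5 h before compound addition. Plates then incubate 16 h at 37C, receive FRET substrate for 2 h, and finally CellTiter-Glo, with luminescence measured after a 30 min room-temperature incubation.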

Assay [4] has as its target Cellular tumor antigen p53 (Homo sapiens) (UniProt P04637). The assay is described as follows: TOX21_p53_BLA_p4_ratio: Tox21 HCT-116 p53 Agonism Beta-lactamase Assay, Ratio, Phase 4 (AID 2283601). The essentials:
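HCT-116 p53 beta-lactamase reporter cells (4000/well) preincubated 5 h, then compound (217-fold dilution of DMSO stock) for 16 h at 37C. CCF4-AM substrate added 2 h at room temperature; 460/530 nm emission ratio fitted upward versus DMSO.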

Where “and” joins values, the source holds several entries; their conditions need not be identical. Identical values can stand only once. Inconclusive results are not listed. Calls of active or inactive are those of the source. Rule for the calls: active = hit-call score of the fitted dose curve at least 0.9, where 1 is the maximum; inconclusive = response in the unintended direction; inactive = score below 0.9. Peptide text beside a SMILES is read from it.

In PubChem BioAssay (EPA / NIEHS) one finds outcome and AC50 data, which are given here for 49 molecules.

By AC50 is commonly meant the concentration giving half of the maximal activity seen.

For `C=C(C)C1CC=C(C)CC1` (stereo unspecified), the molecule was called inactive in assay [1], in assay [2], in assay [3] and in assay [4].
Turning to `CN(C)Cc1cc(CN(C)C)c(O)c(CN(C)C)c1`, the result in assay [1], in assay [2], in assay [3] and in assay [4] was inactive.
Turning to `O=C(Cl)c1c(Cl)c(Cl)c(C(=O)Cl)c(Cl)c1Cl`, the call in assay [1], in assay [2], in assay [3] and in assay [4] was inactive.
`CCCCCCOc1ccc(N)cc1`: the outcome in assay [1], in assay [2], in assay [3] and in assay [4] was inactive.
Regarding `Cc1cccc(C(C)(C)C)c1O`, the molecule was classed as inactive in assay [1], in assay [2], in assay [3] and in assay [4].
`CC(C)(c1ccccc1)c1ccc(Nc2ccc(C(C)(C)c3ccccc3)cc2)cc1`: the result in assay [1], in assay [2], in assay [3] and in assay [4] was inactive.
With `O=S(=O)(O)c1ccc(N=Nc2c(O)ccc3ccccc23)cc1`, the AC50 in assay [1] is 44 µM (active). The outcome in assay [2], in assay [3] and in assay [4] was inactive.
With `O=C(OCc1ccccc1)c1ccc(O)cc1`, the molecule was classed as inactive in assay [1], in assay [2], in assay [3] and in assay [4].
Take `CC(=O)OC1CCCCC1C(C)(C)C` (stereo unspecified): the molecule was called inactive in assay [1], in assay [2], in assay [3] and in assay [4].
With `C=CC(=O)OCCCCCCOC(=O)C=C`, the result in assay [1], in assay [3] and in assay [4] was inactive. Further, the AC50 in assay [2] was 42.4 µM (active) and 63.2 µM (active).
For the molecule `C=C(C)C(=O)OCCCCCCCCCCCC`, the outcome in assay [1], in assay [2], in assay [3] and in assay [4] was inactive.
On to `C=C(C)C(=O)OCCOC(=O)C(=C)C`, for which the molecule was classed as inactive in assay [1], in assay [2], in assay [3] and in assay [4].
With `CC(C)COC(=O)CC(C(=O)OCC(C)C)S(=O)(=O)O` (stereo unspecified), the call in assay [1], in assay [2] and in assay [4] was inactive.
On to `CCCCCCCC(=O)OCC(COC(=O)CCCCCCC)OC(=O)CCCCCCC`, for which the molecule was called inactive in assay [1], in assay [2], in assay [3] and in assay [4].
Regarding `COc1cc(C)ccc1O`, the molecule was classed as inactive in assay [1], in assay [2], in assay [3] and in assay [4].
As to `CCCCNS(=O)(=O)c1ccccc1`, the molecule was called inactive in assay [1], in assay [2], in assay [3] and in assay [4].
Turning to `CCCCOC(=O)C(C)CC` (stereo unspecified), the molecule was classed as inactive in assay [1], in assay [2], in assay [3] and in assay [4].
On to `CC1(C)CCC[C@]2(C)[C@H]3CC(=O)O[C@]3(C)CC[C@@H]12`, for which the molecule was called inactive in assay [1], in assay [2], in assay [3] and in assay [4].
In the case of `C=C(C)[C@@H]1CC=C(C)CC1`, the outcome in assay [1], in assay [2] and in assay [4] was inactive.
`CO[Si](C)(C)OC`: the outcome in assay [1], in assay [2], in assay [3] and in assay [4] was inactive.
Regarding `CCCCC1C(=O)N(c2ccccc2)N(c2ccccc2)C1=O`, the molecule was called inactive in assay [1], in assay [2], in assay [3] and in assay [4].
Regarding `C=C1C[C@H]2[C@@H]3C=C(C)C4=CC(=O)CC[C@]4(C)[C@H]3CC[C@]2(C)[C@@]1(OC(C)=O)C(C)=O`, the molecule was classed as inactive in assay [1], in assay [3] and in assay [4].
In the case of `CC(C)=CCl`, the call in assay [1], in assay [3] and in assay [4] was inactive.
As for `O=C(Cl)c1ccc(C(=O)Cl)cc1`, the molecule was called inactive in assay [1], in assay [2] and in assay [4].
As for `CCCCc1ccc(Cl)cc1`, the result in assay [1], in assay [3] and in assay [4] was inactive.
Consider `CCCCC1CCC(=O)O1` (stereo unspecified), for which the molecule was called inactive in assay [1], in assay [3] and in assay [4].
On to `O=C(Oc1ccccc1)c1ccccc1C(=O)Oc1ccccc1`, for which the call in assay [1], in assay [2] and in assay [4] was inactive.
Turning to `Oc1ccc(-c2ccccc2)c(Cl)c1`, the AC50 is 60.8 µM (active) in assay [1] and 76.2 µM (active) in assay [4]. Moreover, the molecule was classed as inactive in assay [3].
In the case of `C=CC(C)(CCC=C(C)C)OC(=O)C=Cc1ccccc1` (stereo unspecified), the outcome in assay [1] and in assay [3] was inactive.
For `CCCCCCO`, the outcome in assay [1] and in assay [3] was inactive.
On to `CC=C(C)C=CC=C(C)C`, for which the molecule was classed as inactive in assay [1], in assay [2] and in assay [4].
`COCC(=O)O`: the outcome in assay [1], in assay [3] and in assay [4] was inactive.
Regarding `CCCCCCCCCCCCCCCCCCOS(=O)(=O)O`, the outcome in assay [1], in assay [3] and in assay [4] was inactive.
For the molecule `Clc1cc(Cl)c(Cl)c(Cl)c1Cl`, the outcome in assay [1], in assay [3] and in assay [4] was inactive.
Turning to `C=CCCCCCCCCO`, the molecule was called inactive in assay [1], in assay [3] and in assay [4].
Take `CC(C)(C)NC(=O)[C@H]1CC[C@H]2[C@@H]3CC[C@H]4NC(=O)C=C[C@]4(C)[C@H]3CC[C@]12C`: the outcome in assay [1] and in assay [3] was inactive.
On to `CC(=O)OC/C=C(/C)CCC=C(C)C`, for which the molecule was called inactive in assay [1], in assay [3] and in assay [4].
`COC(=O)[C@H](Cc1ccccc1)NC(=O)[C@@H](N)CC(=O)O` (H-Asp-Phe-OMe): the result in assay [1], in assay [3] and in assay [4] was inactive.
For the molecule `COC(=O)CC(C)CCC=C(C)C` (stereo unspecified), the outcome in assay [1] and in assay [3] was inactive.
With `O=C(Nc1ccccc1)c1cc(Cl)ccc1O`, in assay [1], the AC50 was 12.6 µM (active). Further, the molecule was called inactive in assay [3] and in assay [4].
In the case of `Oc1ccc(/C=C/c2cc(O)cc(O)c2)cc1`, the outcome in assay [1], in assay [3] and in assay [4] was inactive.
As to `CCOC(=O)C1=NOC(c2ccccc2)(c2ccccc2)C1`, the outcome in assay [1], in assay [3] and in assay [4] was inactive.
Take `CC(C)(O)Cc1ccccc1`: the molecule was called inactive in assay [1] and in assay [3].
`O=C(O)c1ccc2c(c1)C(=O)OC2=O`: the outcome in assay [1], in assay [3] and in assay [4] was inactive.
As for `CCC[Si](OC)(OC)OC`, the molecule was called inactive in assay [1], in assay [2] and in assay [4].
Consider `N=C1C=CC(=C(c2ccc(N)cc2)c2ccc(N)cc2)C=C1`, for which the call in assay [1] and in assay [4] was inactive. Also, the AC50 in assay [2] is 67.3 µM (active).
On to `CC(=O)c1ccc(S(=O)(=O)NC(=O)NC2CCCCC2)cc1`, for which the outcome in assay [1], in assay [3] and in assay [4] was inactive.
Consider `CCCCNC(=S)NCCCC`, for which the outcome in assay [1], in assay [3] and in assay [4] was inactive.
`C=CC(=O)OCCCCCCCC(C)C`: the molecule was classed as inactive in assay [1], in assay [3] and in assay [4].
